Holding throughout (parameters): scale not given: direction of the effect not stated beside the values
Test [1] addresses Protein translocase subunit SecA (Escherichia coli (strain K12)) (UniProt P10408). Briefly: Assay to Identify E. coli SecA ATPase Inhibitors. The format is functional. As to conditions: 30 µM.
Test [2] has as its target T1, Ubiquitin-activating enzyme e1, putative (Leishmania donovani (strain BPK282A1)) (UniProt E9BSI1).
T1 sequence (whole entry): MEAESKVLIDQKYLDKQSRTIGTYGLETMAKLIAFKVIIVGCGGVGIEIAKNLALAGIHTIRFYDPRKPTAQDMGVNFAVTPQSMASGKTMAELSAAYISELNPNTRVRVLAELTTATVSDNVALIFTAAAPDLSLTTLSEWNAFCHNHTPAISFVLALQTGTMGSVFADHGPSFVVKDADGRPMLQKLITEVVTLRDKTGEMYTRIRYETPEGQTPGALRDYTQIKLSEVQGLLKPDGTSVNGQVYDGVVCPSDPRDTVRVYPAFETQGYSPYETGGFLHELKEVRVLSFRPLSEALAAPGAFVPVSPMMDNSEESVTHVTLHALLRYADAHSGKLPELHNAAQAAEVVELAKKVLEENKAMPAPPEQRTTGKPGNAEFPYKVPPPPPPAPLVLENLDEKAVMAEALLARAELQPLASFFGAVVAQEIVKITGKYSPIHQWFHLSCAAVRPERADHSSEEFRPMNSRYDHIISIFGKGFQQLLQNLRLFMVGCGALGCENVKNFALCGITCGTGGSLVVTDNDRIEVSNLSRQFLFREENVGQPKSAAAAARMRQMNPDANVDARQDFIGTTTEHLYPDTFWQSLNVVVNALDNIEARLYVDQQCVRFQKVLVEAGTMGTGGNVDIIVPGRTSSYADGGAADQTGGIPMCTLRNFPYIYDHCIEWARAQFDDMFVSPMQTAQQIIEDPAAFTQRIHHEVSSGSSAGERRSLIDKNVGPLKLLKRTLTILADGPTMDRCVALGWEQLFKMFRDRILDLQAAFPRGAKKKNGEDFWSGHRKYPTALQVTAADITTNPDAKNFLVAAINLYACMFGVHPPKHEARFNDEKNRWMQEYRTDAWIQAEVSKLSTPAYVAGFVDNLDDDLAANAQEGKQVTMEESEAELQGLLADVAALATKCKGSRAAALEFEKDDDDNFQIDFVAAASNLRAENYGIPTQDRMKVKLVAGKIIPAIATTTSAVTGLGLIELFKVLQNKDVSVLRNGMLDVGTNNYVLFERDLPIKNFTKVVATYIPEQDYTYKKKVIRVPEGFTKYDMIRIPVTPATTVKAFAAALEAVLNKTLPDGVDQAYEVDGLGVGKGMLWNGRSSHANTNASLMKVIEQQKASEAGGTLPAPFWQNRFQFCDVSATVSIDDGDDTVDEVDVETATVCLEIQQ
The experiment in a line: Leishmania donovani Ubiquitin Activating Enzyme (LdE1). The test is classed as functional. As to conditions: 30 µM.

Test [3] addresses AMP-activated protein kinase, AMPK (Homo sapiens) (UniProt P54646+O43741+P54619+Q9UGJ0+Q9Y478+Q13131+Q9UGI9). The experiment in a line: AMP-dependent Kinase enzyme assay. An in vitro enzyme assay that detects ADP turnover that is directly proportional to AMPK activity. This uses naive AMPK that is activated during the assay with MK-8722. The test is classed as functional. The settings on record: 30 µM.

For test [4], the target named is Sialic acid-binding Ig-like lectin 9 (Homo sapiens) (UniProt Q9Y336). Briefly: Hs-Siglec9 ALPHAscreen SOP 20170721. As to conditions: 10 µM. (Bead proximity is the source of the signal in Alpha formats.)
Chain of Sialic acid-binding Ig-like lectin 9 (Homo sapiens) (Q9Y336 whole entry): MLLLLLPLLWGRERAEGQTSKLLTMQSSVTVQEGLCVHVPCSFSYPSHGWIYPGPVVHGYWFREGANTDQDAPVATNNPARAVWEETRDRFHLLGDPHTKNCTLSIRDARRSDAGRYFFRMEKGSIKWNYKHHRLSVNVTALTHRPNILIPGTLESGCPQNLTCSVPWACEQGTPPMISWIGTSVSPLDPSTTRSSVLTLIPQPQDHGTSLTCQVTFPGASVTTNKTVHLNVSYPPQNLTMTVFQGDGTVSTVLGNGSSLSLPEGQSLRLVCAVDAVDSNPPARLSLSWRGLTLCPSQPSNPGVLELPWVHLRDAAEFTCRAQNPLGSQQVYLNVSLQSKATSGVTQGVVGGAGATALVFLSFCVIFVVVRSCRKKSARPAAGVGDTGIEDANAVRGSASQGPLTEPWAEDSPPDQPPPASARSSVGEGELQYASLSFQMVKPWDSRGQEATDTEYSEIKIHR
The subject of another test is Trypanosoma cruzi. The experiment in a line: Trypanosoma cruzi phosphomannomutase and mannose-1-phosphate guanylyltransferase assay. The test is classed as functional. As to conditions: 10 µM.
Test [5] addresses T2, Arginase-2, mitochondrial (Homo sapiens) (UniProt P78540).
T2 sequence (whole entry): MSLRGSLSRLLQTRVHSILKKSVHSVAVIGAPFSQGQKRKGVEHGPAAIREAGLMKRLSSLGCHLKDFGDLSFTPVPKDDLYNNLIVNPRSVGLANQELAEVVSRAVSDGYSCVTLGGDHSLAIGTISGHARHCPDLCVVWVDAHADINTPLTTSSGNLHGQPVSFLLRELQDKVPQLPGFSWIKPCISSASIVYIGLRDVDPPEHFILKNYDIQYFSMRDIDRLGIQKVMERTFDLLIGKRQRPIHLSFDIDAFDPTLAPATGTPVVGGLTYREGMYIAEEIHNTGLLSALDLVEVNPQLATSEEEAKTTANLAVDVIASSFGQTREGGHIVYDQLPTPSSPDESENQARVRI
Briefly: in vitro enzyme assay to detect the production of urea directly proportional to the activity of Arginase II. Note: in the data most compounds retested in dose-response had high values. The test is classed as functional. As to conditions: 33.3 µM.

Test [6] deals with T3, Proteasome subunit beta (Trypanosoma cruzi) (UniProt O96673).
T3 sequence (whole entry): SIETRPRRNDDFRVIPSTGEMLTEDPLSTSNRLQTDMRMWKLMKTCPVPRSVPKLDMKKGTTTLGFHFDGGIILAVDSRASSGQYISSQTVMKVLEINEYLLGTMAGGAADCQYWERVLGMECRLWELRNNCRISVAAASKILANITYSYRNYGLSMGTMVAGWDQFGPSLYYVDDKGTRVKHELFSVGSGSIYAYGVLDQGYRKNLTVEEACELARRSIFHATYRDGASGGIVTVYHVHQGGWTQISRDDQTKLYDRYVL
The experiment in a line: Trypanosoma cruzi proteasome chymotrypsin-like activity (TcProtChymo) assay. Note: in the data most compounds retested in dose-response had high values. The format is functional. As to conditions: 9.37 µM.

The next test is filed under the species Homo sapiens. The experiment in a line: To identify inhibition of the IFN signalling (Jak-Stat) pathway via expression of an eGFP reporter gene under the control of an IFN-stimulated response element (ISRE) containing MxA promoter. The test is classed as functional. The settings on record: 30 µM. In general terms: Reporter assays use an easily measured gene product as a stand-in for the process of interest.

Test [7] has as its target T4, Tyrosyl-tRNA synthetase, putative (Trypanosoma cruzi (strain CL Brener)) (UniProt Q4DSP6).
T4 sequence (whole entry): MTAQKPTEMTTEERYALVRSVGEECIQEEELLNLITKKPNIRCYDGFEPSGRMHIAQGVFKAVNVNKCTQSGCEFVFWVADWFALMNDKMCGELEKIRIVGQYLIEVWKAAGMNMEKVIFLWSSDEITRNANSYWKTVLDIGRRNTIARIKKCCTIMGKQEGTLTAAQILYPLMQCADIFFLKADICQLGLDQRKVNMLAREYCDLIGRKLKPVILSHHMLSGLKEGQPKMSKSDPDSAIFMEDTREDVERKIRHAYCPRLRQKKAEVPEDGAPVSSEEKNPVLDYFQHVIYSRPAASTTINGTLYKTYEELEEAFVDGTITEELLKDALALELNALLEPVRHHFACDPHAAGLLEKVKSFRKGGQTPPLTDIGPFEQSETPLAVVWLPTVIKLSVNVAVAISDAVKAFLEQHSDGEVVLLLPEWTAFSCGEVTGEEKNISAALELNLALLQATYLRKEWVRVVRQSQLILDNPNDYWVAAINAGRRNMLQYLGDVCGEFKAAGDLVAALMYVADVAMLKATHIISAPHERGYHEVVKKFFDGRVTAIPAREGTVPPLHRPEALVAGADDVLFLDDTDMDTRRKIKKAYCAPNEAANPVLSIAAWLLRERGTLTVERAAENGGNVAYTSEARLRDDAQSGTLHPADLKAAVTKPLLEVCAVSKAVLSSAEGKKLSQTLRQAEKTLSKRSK
Briefly: Trypanosoma cruzi tyrosyl tRNA synthetase (TcYRS) _High Tyrosine SOP. Note: in the data most compounds retested in dose-response had high values. The test is classed as functional. The settings on record: 30 µM.

Test [8] concerns the target T4, Tyrosyl-tRNA synthetase, putative (Trypanosoma cruzi (strain CL Brener)). Briefly: Trypanosoma cruzi tyrosyl tRNA synthetase (TcYRS) SOP. The format is functional. As to conditions: 30 µM.
Test [9] deals with Chromo domain-containing protein 1 (Saccharomyces cerevisiae (strain ATCC 204508 / S288c) (Baker's yeast)) (UniProt P32657). Briefly: ScCHD-1 Enzyme Inhibition Assay. Note: in the data most compounds retested in dose-response had high values. The format is functional. The settings on record: 30 µM.
Chain of Chromo domain-containing protein 1 (Saccharomyces cerevisiae (strain ATCC 204508 / S288c) (Baker's yeast)) (P32657 whole entry, the tested form may be a part): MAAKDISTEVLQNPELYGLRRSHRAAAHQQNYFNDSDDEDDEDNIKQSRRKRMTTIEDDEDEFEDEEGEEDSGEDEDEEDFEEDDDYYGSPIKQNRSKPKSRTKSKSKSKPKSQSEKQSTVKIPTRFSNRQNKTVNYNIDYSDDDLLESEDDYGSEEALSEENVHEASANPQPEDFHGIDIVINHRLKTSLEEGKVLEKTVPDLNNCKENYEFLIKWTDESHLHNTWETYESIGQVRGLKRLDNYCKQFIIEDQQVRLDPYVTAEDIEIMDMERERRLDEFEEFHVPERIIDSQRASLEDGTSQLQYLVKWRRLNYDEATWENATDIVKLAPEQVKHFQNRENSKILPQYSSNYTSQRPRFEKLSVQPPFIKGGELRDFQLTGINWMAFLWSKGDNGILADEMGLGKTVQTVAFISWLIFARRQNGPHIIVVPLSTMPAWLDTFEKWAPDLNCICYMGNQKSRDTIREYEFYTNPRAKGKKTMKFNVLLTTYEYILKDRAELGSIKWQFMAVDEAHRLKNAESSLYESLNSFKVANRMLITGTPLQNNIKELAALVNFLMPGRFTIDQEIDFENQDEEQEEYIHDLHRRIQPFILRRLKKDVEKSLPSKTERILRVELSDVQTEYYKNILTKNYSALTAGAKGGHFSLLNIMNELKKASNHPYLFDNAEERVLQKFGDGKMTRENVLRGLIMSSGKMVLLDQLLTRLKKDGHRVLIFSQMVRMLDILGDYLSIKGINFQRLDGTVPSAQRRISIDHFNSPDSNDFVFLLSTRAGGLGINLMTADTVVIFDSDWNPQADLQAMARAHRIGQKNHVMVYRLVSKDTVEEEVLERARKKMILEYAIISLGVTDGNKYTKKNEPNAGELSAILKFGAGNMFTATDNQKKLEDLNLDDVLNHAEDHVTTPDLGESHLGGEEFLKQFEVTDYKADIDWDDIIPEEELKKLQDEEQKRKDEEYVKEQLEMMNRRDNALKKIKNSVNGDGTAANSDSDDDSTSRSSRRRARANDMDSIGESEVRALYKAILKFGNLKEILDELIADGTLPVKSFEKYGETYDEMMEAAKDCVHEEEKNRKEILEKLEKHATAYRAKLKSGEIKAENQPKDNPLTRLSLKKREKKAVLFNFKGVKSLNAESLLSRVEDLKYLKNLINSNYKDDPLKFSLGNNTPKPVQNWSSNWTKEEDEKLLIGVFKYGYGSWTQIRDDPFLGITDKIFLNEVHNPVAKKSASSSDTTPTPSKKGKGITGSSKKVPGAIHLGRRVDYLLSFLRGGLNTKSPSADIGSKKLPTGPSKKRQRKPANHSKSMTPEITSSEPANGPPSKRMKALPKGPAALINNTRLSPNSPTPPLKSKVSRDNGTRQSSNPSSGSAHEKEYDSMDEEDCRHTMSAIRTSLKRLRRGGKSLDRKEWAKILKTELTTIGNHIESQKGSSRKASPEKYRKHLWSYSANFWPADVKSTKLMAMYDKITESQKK

For 11 compounds, Percent Effect results are on record in ChEMBL document CHEMBL3988442, “University of Dundee, Small-Polar-MMV Screening Library” (2021).

The structures appear in SMILES notation. For some of these results: Results with a measured potency or affinity are listed apart.

Chain of Protein translocase subunit SecA (Escherichia coli (strain K12)) (P10408 whole entry): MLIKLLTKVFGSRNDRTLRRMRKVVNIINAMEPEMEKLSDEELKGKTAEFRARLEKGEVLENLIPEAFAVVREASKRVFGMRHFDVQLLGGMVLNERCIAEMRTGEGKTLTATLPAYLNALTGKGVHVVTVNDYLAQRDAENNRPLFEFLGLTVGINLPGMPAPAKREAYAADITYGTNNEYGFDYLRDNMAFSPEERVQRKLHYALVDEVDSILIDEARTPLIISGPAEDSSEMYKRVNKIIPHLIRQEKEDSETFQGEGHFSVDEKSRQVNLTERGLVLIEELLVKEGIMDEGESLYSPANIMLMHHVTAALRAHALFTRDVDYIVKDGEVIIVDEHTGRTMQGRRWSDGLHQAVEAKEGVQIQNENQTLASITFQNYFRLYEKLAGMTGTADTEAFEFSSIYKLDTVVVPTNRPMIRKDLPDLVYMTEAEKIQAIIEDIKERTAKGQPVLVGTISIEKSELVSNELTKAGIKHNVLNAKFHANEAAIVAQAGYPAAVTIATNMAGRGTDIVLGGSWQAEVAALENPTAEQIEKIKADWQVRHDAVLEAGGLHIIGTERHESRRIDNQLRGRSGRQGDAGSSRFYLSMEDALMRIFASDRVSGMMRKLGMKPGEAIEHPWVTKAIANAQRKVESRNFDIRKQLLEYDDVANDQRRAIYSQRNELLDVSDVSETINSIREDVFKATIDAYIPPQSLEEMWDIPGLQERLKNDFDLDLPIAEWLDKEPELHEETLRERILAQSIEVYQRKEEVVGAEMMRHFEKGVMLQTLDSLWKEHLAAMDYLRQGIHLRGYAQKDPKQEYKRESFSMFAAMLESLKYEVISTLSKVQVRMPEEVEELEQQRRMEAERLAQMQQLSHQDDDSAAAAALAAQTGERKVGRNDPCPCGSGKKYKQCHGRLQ

For `Cc1cccc(-n2cc(C(=O)N3CCCC(n4cccn4)C3)nn2)c1` (stereo unspecified), the Percent Effect in test [1] was -6.43%; in test [2], 23.4%; in test [3], -0.0164%; in [4] it was -1.49%; in the test on Trypanosoma cruzi, 5.78%; in test [5], -2.74%. In addition, the Percent Effect is 27.4% in [6]; 4.51% in the test listed under Homo sapiens; 6.67% in test [7]; 25.9% in [8]; -14.2% in test [9].
For the compound `O=C(CCNC(=O)c1ccoc1)NCc1ccccc1F`, the Percent Effect was 2.18% in test [1]; 13% in test [2]; 3.8% in [3]; -2.98% in [4]; -2.45% in the test with Trypanosoma cruzi; 6.53% in test [5]. Moreover, the Percent Effect in test [6] was 19.5%; in the test filed under Homo sapiens it was 24%; in test [7] it was 5.71%; in [8], 18.8%; in [9] it was -3.8%.
For `c1ccc(-n2nnnc2CN2CCCC(Cn3cncn3)C2)cc1` (stereo unspecified), the Percent Effect in [1] was -1.71%; in [2] it was 6.33%; in test [3] it was 5.51%; in test [4], 4.14%; in the test with Trypanosoma cruzi, -5.03%; in test [5], 0.645%. Moreover, the Percent Effect is 9.61% in [6]; 4.63% in the test filed under Homo sapiens; 3.12% in [7]; 10.1% in [8]; -17.9% in [9].
For `CC(C)Cc1noc(CN2CCCC(Cn3cncn3)C2)n1` (stereo unspecified), the Percent Effect was -4.29% in test [1]; 16.2% in test [2]; -4.96% in test [3]; 16.6% in [4]; 3.25% in the test on Trypanosoma cruzi; 2.03% in [5]. Besides, the Percent Effect is 7% in test [6]; 13.5% in the test filed under Homo sapiens; 11.9% in test [7]; 28.1% in test [8]; -7.85% in test [9].
With `CCC1=N[C@@]2(CC[C@@H]3CN(Cc4ccccc4F)C[C@@H]32)C(=O)N1CC`, the Percent Effect is -5.1% in test [1]; 0% in test [2]; -2.64% in test [3]; -1.67% in test [4]; -1.17% in the test with Trypanosoma cruzi; 12.5% in [5]. Moreover, the Percent Effect in test [6] was 18.7%; in the test filed under Homo sapiens it was 5.93%; in test [7], 12.9%; in test [8] it was 18.3%; in test [9], -6.7%.
As to `CC(C)N1CCC(Cc2cc(-c3cccc(C(=O)O)c3)ncn2)C1` (stereo unspecified), the Percent Effect in test [1] is 1.6%; in [2], -9.46%; in [3], 7.52%; in test [4], 4.36%; in the test on Trypanosoma cruzi, -1.78%; in test [5], -0.232%. Besides, the Percent Effect turned out to be 2.5% in [6]; 0.46% in the test listed under Homo sapiens; 2.15% in test [7]; 1.3% in test [8]; 20.8% in test [9].
`Cc1nnc(C(C)NCC2(c3ccc(Cl)cc3)CCCC2)o1` (stereo unspecified): the Percent Effect in [1] was -2.66%; in [2] it was -8.11%; in test [3], -5.55%; in test [4] it was 5.04%; with Trypanosoma cruzi, -1.74%; in test [5], -4.76%. Moreover, the Percent Effect in [6] is 7.07%; in the test filed under Homo sapiens, 19.5%; in test [7], 0.529%; in test [8], -4.88%; in test [9], 0.504%.
As for `COc1ccccc1CC(=O)N1CCCC(n2nc(C)cc2C)C1` (stereo unspecified), the Percent Effect in test [1] was 4.86%; in test [2], 0%; in test [3], 2.98%; in test [4], -5.42%; with Trypanosoma cruzi, -1.23%; in [5] it was 5.32%. Moreover, the Percent Effect in test [6] was 1.06%; in the test listed under Homo sapiens, 2.12%; in test [7], -0.493%; in test [8] it was -3.8%; in [9], -0.887%.
Regarding `CCc1noc(CN2CCCN(C(N)=O)CC2)n1`, the Percent Effect in [1] was -0.23%; in [2], 0%; in test [3], 5.45%; in [4], 11.3%; with Trypanosoma cruzi, -6.7%; in test [5], 4.94%. Further, the Percent Effect was 5.98% in test [6]; 21.4% in the test filed under Homo sapiens; -1.48% in test [7]; -8.86% in test [8]; -6.21% in [9].
Turning to `CSCCC(=O)N1CCC(Oc2cc(C)ccc2F)(C(=O)O)CC1`, the Percent Effect in [1] is -1.39%; in [2] it was -1.39%; in test [3] it was -5.71%; in test [4], -2.17%; in the test with Trypanosoma cruzi, -2.43%; in test [5] it was -1.32%. For the same compound, the Percent Effect in [6] was 0.351%; in the test listed under Homo sapiens, -30.7%; in [7], -2.1%; in test [8], 2.56%; in test [9] it was 2.79%.
Turning to `N#Cc1cccnc1NCCNC(=O)N1CCCSCC1`, the Percent Effect in test [1] is -3.35%; in test [2], 2.7%; in test [3], -4.19%; in test [4], 3.38%; with Trypanosoma cruzi it was 8.11%; in test [5], -2.38%. Moreover, the Percent Effect in test [6] is 14.3%; in the test listed under Homo sapiens, -19.3%; in test [7], 3.7%; in [8], 12.2%; in [9], -6.59%.
